Measured values taken from PubChem BioAssay (NCI).
The panel holds about 83,000 compounds, 20% with a hit somewhere; the sample as a whole holds those more often.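 Compound tested at a single concentration for 48 hours in 96-well plates; a percent growth value below 10 was scored as active.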 Values without a mark were called inactive. The source made the active and inactive calls.

These molecules were tested on CAKI-1 renal (assay: NCI-60 one-dose screen, 48 h (100 = growth as untreated, 0 = no growth, -100 = all killed)). Conditions: 10 µM.
Experimental: Growth inhibition of the CAKI-1 human tumor cell line is measured as a screen for anti-cancer activity. Cells are grown in 96 well plates and exposed to the test compound for 48 hours. Compounds are tested at a single concentration, which is 10^-5 M for most compounds. The reported endpoint is percent growth (GI% or GIPRCNT), where numbers from 0 - 100% represent growth inhibition, and numbers from -100% - 0 represent cell death. For example, a value of 40 represents 60% growth inhibition. A value of 0 means no net growth occurred over the course of the experiment. A value of -40 indicates 40% of cells at the beginning of the experiment died by the end of the experiment. A value of -100 means all cells are dead at the end of the experiment.
NCI-60 Human Tumor Cell Lines Screen was performed using the standard one-dose NCI protocol, which is described in more detail at https://dtp.cancer.gov/discovery_development/nci-60/default.htm.
Compounds with GIPRCNT values below 10 were considered active. Activity score was based on GIPRCNT using the following formula: […]
Score is 0 for GIPRCNT values of 100 or above, 50 for GIPRCNT values of 0, and 100 for GIPRCNT values of -100.

| Structure (SMILES) | growth |
| --- | --- |
| O=C(CS(=O)(=O)c1oc(-c2ccc(Cl)cc2)nc1S(=O)(=O)c1ccccc1)N1CCCC1 | -98.7% (active) |
| O=C(NO)c1ccc(Cn2ccc3c(Nc4ccccc4)ncnc32)cc1 | 10.7% |
| CN1CCc2c(sc3ncnc(N/N=C/c4cn(-c5ccccc5)nc4-c4ccc(Cl)cc4)c23)C1 | 23.8% |
| CCCCSc1nc(Nc2ccc(/C(C)=N/NC(N)=S)cc2)c(C#N)c(-c2ccc(F)cc2)n1 | 45.2% |
| COC(=O)CC1CC1C1Cc2c(nc(N(C)S(C)(=O)=O)nc2C(C)C)-c2ccc(F)cc21 (stereo not given) | 52.1% |
| Cc1ccc(-c2nc3ccc(C(=O)N=Nc4c(O)[nH]c5ccc(Br)cc45)cc3[nH]2)cc1 | 92.7% |
| COc1cc(C2CC(c3ccc(C)cc3)=Nc3c(N)nc(N)nc3N2)ccc1Oc1nc(Nc2ccc(F)cc2)nc(N(C)C)n1 (stereo not given) | 49.4% |
| COc1ccc(N(C)c2cc(C#N)nc3ccccc23)cc1N | 26.1% |
| CC(=O)Nc1ccc(-c2cn(-c3cccc(C(=O)Nc4cc(CN5CCOCC5)cc(C(F)(F)F)c4)c3)nn2)cn1 | -91.9% (active) |
| N#Cc1c(NC(=O)c2ccc(C(O)(C(F)(F)F)C(F)(F)F)cc2)sc2c1CCC(=O)C2 | -68.9% (active) |
| Cc1ccc(C(=O)N/C(=C2/OCCN2C)[P+](c2ccccc2)(c2ccccc2)c2ccccc2)cc1 | 102% |
| COc1ccc(N(C)c2cc(C#N)nc3ccccc23)cc1/C=C/C(=O)NO | -19.2% (active) |
| C#Cc1ccc(S(=O)(=O)Nc2cccc(-c3csc(NC(C)=O)n3)c2)cc1 | 65.3% |
| Cc1noc2c(Cc3ccccc3)nn(CC(=O)N/N=C/c3ccc(Cl)cc3)c(=O)c12 | 38.5% |
| COc1ccc2[nH]c(=O)c(CSc3cccc(N)c3)cc2c1 | 40.5% |
| CC(=O)Nc1ccc(-n2cnc3cc(-c4ccc(O)cc4)ccc32)cc1F | 17.9% |
| COc1ccc(-c2cc(-c3cc(C(=O)c4ccc(Br)cc4)n4ccc(C)cc34)nc(N)c2C#N)cc1 | 68.1% |
| COc1cc2c3c(n(CCCn4ccnc4)c(=O)c2cc1OC)-c1nc2c(cc1C3=O)OCO2 | 10.2% |
| O=C(CSc1ccc(-c2ccc(Cl)cc2)nn1)Nc1ccc(Cl)c(C(F)(F)F)c1 | 61.3% |
| CN(C)c1cccc2c(S(=O)(=O)Nc3cccc(-c4csc(NC(=O)CCCCCN5CCN(c6cc7c(cc6F)C(=O)N(C6CCC(=O)NC6=O)C7=O)CC5)n4)c3)cccc12 (stereo not given) | 79.4% |

| Structure (SMILES) | growth |
| --- | --- |
| Cc1cccc2cc(-c3cc(-c4ccccc4)nc(=S)[nH]3)c(Cl)nc12 | 76.2% |
| CCOC(=O)C1=C(N)N(c2ccc(Cl)cc2)C2=C(C(=O)CC(C)(C)C2)C1c1ccc(N2CCOCC2)cc1 (stereo not given) | 86.7% |
| Cc1ccc([N+](=O)[O-])c(C(=O)Nc2ccc(-c3ccc4c(c3)NC(=O)/C4=C\c3ccc[nH]3)cc2)c1 | 69.4% |
| COc1ccc2[nH]cc(/C=N/Nc3cccc(Cl)n3)c2c1 | 46.7% |
| Cc1cc(C)nc(/N=C(\N)Nc2ccc(S(=O)(=O)Nc3nc(C)cc(C)n3)cc2)n1 | 100% |
| N#Cc1ccc(NC(=O)CSc2ccc(-c3ccc(Br)cc3)nn2)cc1 | 67.2% |
| COC(=O)c1c(C(=O)OC)c2n(c1C)[C@@H]([C@@H](C)[C@H]1CC[C@H]3[C@@H]4CCC5=CC(=O)CC[C@]5(C)[C@H]4CC[C@]13C)SC2 | -3.55% (active) |
| CC(=O)Nc1ccc(-c2cn(-c3cccc(C(=O)Nc4ccc(Cl)c(C(F)(F)F)c4)c3)nn2)cn1 | -27.8% (active) |
| Cc1cc(C)nc(NS(=O)(=O)c2ccc(N/C(N)=N/c3nccc(-c4ccccc4)n3)cc2)n1 | 43.6% |
| CC[C@]12C=CCN3CC[C@@]4(c5cc(C#CCNc6ccc(C)c(Nc7nccc(-c8cccnc8)n7)c6)c(OC)cc5N(C)[C@H]4[C@@](O)(C(=O)OC)[C@@H]1OC(C)=O)C32 (stereo not given in full) | 40.4% |
| COc1ccccc1[C@H]1C(C(=O)c2ccc(O)cc2)C2(N[C@@H]1c1ccccc1)C(=O)Nc1ccc(Br)cc12 (stereo not given in full) | 18.7% |
| COc1cc2c3c(n(CCCNC(C)C)c(=O)c2cc1OC)-c1nc2c(cc1C3=O)OCO2 | 13.7% |
| CC1(C)CC[C@]2(C(=O)O)CC[C@]3(C)C(=CC[C@@H]4[C@@]5(C)C/C(=C/c6ccncc6)[C@H](O)C(C)(C)[C@@H]5CC[C@]43C)[C@@H]2C1 | 35.6% |
| O=C1Nc2cc(Cl)ccc2/C1=C/c1ccc(OCc2ccc(Br)cc2F)cc1 | -59% (active) |
| O=C(O)CCCCCCCCCCN1C(=O)/C(=C/c2cnc(-c3ccccc3)s2)SC1=S | 61.6% |
| Cc1ccc(CNC(=O)Cc2ccc3c(c2)CN(C2CCC(=O)NC2=O)C3=O)cc1 (stereo not given) | 52.6% |
| Cn1cc(/C=N/Nc2cccc(Cl)n2)c2ccccc21 | 66.9% |
| C=C[C@H]1[C@H](O[C@@H]2OC(CO)[C@@H](O)[C@H](O)C2OC(=O)c2c(O)cc(O)cc2-c2cccc(O)c2)OC=C2C(=O)OCC[C@H]21 (stereo not given in full) | 93.9% |
| COc1ccc2[nH]c(=O)c(CSc3nccc(-c4ccc(Cl)cc4)n3)cc2c1 | -75.9% (active) |
| CN1CCN(c2ccc(Nc3nc(NCCCNC(=O)C4CCCCC4)c4sccc4n3)cc2)CC1 | 57.2% |
